Laboratory results taken from PubChem BioAssay (NCATS).
Inconclusive results are not listed. Where a call stands in place of a potency, no number is given. Active and inactive are the calls of the source. Unless noted, calls follow the shape of the dose curve; as a rule, active = well fitted curve in the direction sought with a large enough effect; inconclusive = small, poorly fitted or top-dose-only effect, or another doubt; inactive = no such curve, though single readings can be large; an effect the other way counts as inactive or inconclusive.

Legend:
[1] = qHTS for differential inhibitors of proliferation of Plasmodium falciparum line Dd2 (AID 1882); conditions: Potency: Plasmodium falciparum Dd2 proliferation inhibition; also: nearly all actives have a fitted effect of over 65% in size; also: potency is read from the fitted curve at half-maximal effect
Summary of the method: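 Dd2-infected erythrocytes (0.3% parasitemia, 2.5% hematocrit final) incubated with compound 72 h at 37 C, 5% CO2; lysed with saponin/Triton buffer containing SYBR Green I, incubated overnight in the dark, then read by fluorescence (485/535 nm). Normalized to 0.29 uM artemisinin and DMSO.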

[2] = qHTS for differential inhibitors of proliferation of Plasmodium falciparum line HB3 (AID 1886); conditions: Potency: Plasmodium falciparum HB3 proliferation inhibition;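 also: parasites grown with compound for 72 h before SYBR Green readout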; also: potency is read from the fitted curve at half-maximal effect
[3] = qHTS Assay for Modulators of Human Peripheral Myelin Protein 22 (PMP22) Expression/Activity (AID 1967; active = well fitted curve in the direction sought with a large enough effect in the signal ratio; the % refers to the signal ratio)
Summary of the method: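 Mouse MSC80 Schwann cells carrying Pmp22 promoter–green click beetle luciferase plus EF-alpha–red luciferase control, dosed 24 h at 37 °C. Dual-filter luminescence, overlap-corrected; %Activity from green/red ratio normalised to untreated cells, concentration-response curves fitted.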

[4] = biological target: Ferritin light chain (Equus caballus) (UniProt P02791); test: qHTS Validation Assay for Identification of Novel General Anesthetics (AID 2323); also: series mostly up to about 77 µM
Sequence of Ferritin light chain (Equus caballus) (P02791 2-175 limits assumed): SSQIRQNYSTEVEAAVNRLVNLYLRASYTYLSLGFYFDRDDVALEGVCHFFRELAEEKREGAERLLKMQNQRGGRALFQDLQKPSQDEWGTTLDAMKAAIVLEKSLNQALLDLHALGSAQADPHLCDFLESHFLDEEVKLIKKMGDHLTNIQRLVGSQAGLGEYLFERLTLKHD
Summary of the method: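 Horse-spleen apoferritin (10 uM) in PBS with 50% saturated 1-aminoanthracene; compounds pin-transferred, 10 min at room temperature. Fluorescence read at 380/535 nm, normalized to free 1-AMA and 1-AMA/apoferritin values; four-parameter Hill fit.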

[5] = Cytometric Cell-Based qHTS for Inhibitors of the mTORC1 Signaling Pathway in MEF (Tsc2-/-, p53-/-) Cells (AID 2660);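 also: Tsc2 and p53 null MEFs carrying empty vector with compound for 24 h; percent of cells above a phospho-rpS6 to PI ratio cutoff in each well; series mostly up to about 38 µM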
Summary of the method: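 Immunofluorescence qHTS of rpS6 Ser235/236 phosphorylation: MEFs (Tsc2-/-, p53-/-) treated 24 h, 37 C, in DMEM + 10% FBS. Alexa-488 signal normalized to PI count, referenced to rapamycin (7.5 nM) and DMSO; PI cell number recorded for viability.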

[6] = High Content Imaging Cell-Based qHTS for Inhibitors of the mTORC1 Signaling Pathway in MEF (Tsc2-/-, p53-/-) Cells (AID 2666);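 also: percent of cells scored positive for phospho-rpS6 Ser235/236 immunostaining by imaging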
Summary of the method: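 Cells were plated, dosed with compound after 24 hrs, and incubated another 24 hrs at 37 degree Celsius. Fixed cells were immunostained for phospho-rpS6 Ser235/236 and counterstained, and the normalized signal was scored as % active cells against rapamycin and DMSO controls.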

[7] = High Content Imaging Cell-Based qHTS for Inhibitors of the mTORC1 Signaling Pathway in MEF Cells (AID 2667);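 also: Tsc2-/- p53-/- MEFs stably re-expressing wild-type Tsc2 exposed 24 h; series mostly up to about 38 µM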
Summary of the method: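 Immunofluorescence for rpS6 phosphorylation in MEFs of Tsc2-/-, p53-/- background rescued with WT Tsc2. Compound exposure lasted 24 hrs. Inhibition was scored against rapamycin-treated control wells.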

[8] = Validation screen for small molecules that induce DNA re-replication in MCF 10A normal breast cells (AID 463097); also: nearly all actives have a fitted effect of over 60% in size
Summary of the method: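 MCF 10A cells exposed to compound 48 hr at 37 C, 5% CO2, then Hoechst-stained 40 min. Laser-scanning imaging of nuclear DNA content (405 nm ex, 500-530 nm em); re-replication scored as rise in nuclei with elevated fluorescence intensity.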

[9] = biological target: Ubiquitin carboxyl-terminal hydrolase 2 (Homo sapiens) (UniProt O75604); test: qHTS Validation Assay for Inhibitors of Ubiquitin-specific Protease USP2a Using CHOP2 as the Reporter (AID 463106)
Sequence of Ubiquitin carboxyl-terminal hydrolase 2 (Homo sapiens) (O75604 whole entry, looked up): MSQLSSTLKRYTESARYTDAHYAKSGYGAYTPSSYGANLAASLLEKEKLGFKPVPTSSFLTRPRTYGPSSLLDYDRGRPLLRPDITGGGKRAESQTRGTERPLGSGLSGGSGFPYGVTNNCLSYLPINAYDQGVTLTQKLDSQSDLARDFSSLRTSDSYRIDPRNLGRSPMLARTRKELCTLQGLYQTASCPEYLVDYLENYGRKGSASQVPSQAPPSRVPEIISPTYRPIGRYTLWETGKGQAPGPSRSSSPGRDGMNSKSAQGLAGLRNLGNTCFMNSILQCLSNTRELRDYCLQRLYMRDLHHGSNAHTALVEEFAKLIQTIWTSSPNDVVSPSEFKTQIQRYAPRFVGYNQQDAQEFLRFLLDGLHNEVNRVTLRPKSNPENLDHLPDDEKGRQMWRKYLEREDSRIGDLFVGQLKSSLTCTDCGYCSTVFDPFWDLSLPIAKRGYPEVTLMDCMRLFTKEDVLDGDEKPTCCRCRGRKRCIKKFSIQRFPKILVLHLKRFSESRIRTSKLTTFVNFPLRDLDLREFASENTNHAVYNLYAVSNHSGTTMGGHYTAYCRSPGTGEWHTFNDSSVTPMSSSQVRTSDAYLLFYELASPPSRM
Summary of the method: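 10nM USP2 core + cpd, 30min RT; add 25nM Ub-CHOP2/25nM substrate; 60min RT; FI 485/531nm. Buffer Tris pH 8.0, CaCl2, BME, CHAPS. Norm. to NEM = 100% inhibition; time-zero read flags fluorescent artifacts.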

[10] = biological target: DNA polymerase III PolC-type (Bacillus subtilis (strain 168)) (UniProt P13267); test: qHTS Validation Assay for the Inhibitors of DNA Replication in Gram-Positive Bacteria (AID 485295);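 also: PicoGreen fluorescence of double-stranded DNA made on primed circular M13 template; series mostly up to about 57 µM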
Sequence of DNA polymerase III PolC-type (Bacillus subtilis (strain 168)) (P13267 whole entry, looked up): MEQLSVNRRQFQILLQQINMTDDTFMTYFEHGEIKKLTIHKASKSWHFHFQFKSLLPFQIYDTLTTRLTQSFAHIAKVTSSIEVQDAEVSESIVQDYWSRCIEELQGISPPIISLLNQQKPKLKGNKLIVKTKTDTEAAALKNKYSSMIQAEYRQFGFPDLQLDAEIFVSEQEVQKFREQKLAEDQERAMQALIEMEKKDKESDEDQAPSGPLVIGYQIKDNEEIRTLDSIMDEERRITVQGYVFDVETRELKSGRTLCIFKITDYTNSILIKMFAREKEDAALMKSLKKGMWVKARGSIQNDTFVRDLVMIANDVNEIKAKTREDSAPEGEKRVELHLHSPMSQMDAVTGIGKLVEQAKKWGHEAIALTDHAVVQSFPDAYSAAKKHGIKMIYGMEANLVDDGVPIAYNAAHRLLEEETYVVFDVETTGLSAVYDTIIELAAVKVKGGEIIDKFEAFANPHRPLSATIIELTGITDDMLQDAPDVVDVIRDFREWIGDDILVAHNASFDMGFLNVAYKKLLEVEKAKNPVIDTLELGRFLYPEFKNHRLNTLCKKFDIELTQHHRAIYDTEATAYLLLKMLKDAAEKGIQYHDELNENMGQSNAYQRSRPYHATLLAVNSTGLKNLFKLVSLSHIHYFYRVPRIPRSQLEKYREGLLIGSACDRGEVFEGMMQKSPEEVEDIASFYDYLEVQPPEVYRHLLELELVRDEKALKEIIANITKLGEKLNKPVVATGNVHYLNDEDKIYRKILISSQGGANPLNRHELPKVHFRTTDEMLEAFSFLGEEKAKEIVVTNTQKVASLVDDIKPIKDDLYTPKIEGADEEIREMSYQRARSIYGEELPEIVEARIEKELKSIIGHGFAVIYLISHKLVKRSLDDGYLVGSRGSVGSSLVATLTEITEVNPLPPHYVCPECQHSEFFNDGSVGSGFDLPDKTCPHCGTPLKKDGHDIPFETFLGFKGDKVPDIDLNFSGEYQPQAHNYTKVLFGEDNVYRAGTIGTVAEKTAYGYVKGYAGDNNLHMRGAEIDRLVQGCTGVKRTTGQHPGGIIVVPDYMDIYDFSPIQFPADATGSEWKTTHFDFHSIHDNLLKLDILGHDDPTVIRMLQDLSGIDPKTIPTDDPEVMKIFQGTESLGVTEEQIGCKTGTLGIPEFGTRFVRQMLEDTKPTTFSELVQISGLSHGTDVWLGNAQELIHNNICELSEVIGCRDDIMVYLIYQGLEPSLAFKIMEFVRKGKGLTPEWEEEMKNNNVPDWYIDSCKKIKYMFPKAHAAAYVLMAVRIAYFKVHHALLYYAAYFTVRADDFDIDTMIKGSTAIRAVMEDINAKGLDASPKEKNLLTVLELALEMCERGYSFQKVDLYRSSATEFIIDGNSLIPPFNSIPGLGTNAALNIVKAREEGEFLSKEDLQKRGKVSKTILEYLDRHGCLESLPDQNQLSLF
Summary of the method: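 Reconstituted B. subtilis Pol III holoenzyme (PolC, beta clamp, SSB, primase) preincubated with compound, then M13Gori single-stranded circular template with dNTPs/NTPs added; room temperature reaction. Stopped with EDTA/PicoGreen; dsDNA fluorescence read, EDTA as full-inhibition control.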

[11] = biological target: Tumor susceptibility gene 101 protein (Homo sapiens) (UniProt Q99816); test: qHTS Validation Assay for Iinhibitors of HIV-1 Budding by Blocking the Interaction of PTAP/TSG101 (AID 485342; calls by dose curve)
Sequence of Tumor susceptibility gene 101 protein (Homo sapiens) (Q99816 whole entry, looked up, the tested form may be a part): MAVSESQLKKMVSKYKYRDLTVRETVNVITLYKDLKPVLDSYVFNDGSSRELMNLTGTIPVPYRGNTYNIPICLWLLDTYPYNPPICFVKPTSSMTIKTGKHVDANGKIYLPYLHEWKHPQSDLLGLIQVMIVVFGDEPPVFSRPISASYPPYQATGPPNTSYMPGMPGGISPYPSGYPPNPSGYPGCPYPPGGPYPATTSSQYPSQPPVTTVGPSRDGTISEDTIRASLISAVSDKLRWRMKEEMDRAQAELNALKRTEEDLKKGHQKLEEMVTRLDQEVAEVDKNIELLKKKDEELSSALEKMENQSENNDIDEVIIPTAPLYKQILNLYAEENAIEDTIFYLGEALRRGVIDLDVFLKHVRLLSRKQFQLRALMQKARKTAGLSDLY
Summary of the method: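 Tsg101 binding domain (10 uM) with FITC-labeled PTAP peptide (50 nM) in HEPES pH 7.5 buffer, 20 min at r.t. with compounds. Binding measured by fluorescence polarization.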

[12] = qHTS Validation Assay to Find Inhibitors of Chronic Active B-Cell Receptor Signaling (AID 485345; active = well fitted curve in the direction sought with a large enough effect in the main read-out, with a control signal flat, not every such curve was filed as active)
Summary of the method: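 Read-out: ratio of filter-corrected green (IkappaBalpha fusion) to red (native) luciferase signal in doxycycline-induced TMD8 cells after 4 h at 37C. Titration spanned 46 uM–3 nM; Data were normalised to basal cells and 10 uM MG-132 wells.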

[13] = biological target: Beta-2 adrenergic receptor (Homo sapiens) (UniProt P07550); test: qHTS validation assay of beta-arrestin-biased ligands of beta2-adrenergic receptor (AID 485366)
Sequence of Beta-2 adrenergic receptor (Homo sapiens) (P07550 whole entry, looked up): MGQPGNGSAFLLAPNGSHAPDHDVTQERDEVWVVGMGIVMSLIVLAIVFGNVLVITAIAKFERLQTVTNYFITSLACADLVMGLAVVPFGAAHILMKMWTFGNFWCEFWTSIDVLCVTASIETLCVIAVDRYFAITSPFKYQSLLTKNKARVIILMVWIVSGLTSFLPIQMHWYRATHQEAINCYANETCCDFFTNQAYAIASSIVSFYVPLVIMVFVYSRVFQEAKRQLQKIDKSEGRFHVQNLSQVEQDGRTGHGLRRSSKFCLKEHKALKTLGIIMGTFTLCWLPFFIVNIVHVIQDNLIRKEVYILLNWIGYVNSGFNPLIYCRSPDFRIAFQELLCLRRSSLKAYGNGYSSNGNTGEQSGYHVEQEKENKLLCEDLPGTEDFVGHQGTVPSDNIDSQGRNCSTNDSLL
Summary of the method: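 Arrestin-recruitment (Tango) reporter: ligand-bound beta2-AR recruits beta-arrestin, releasing tTA, which upregulates luciferase. Titrations of up to 46 microM incubated 18 hr at 37 degrees C before luminescent readout.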

[14] = biological target: ATP-dependent 6-phosphofructokinase (Trypanosoma brucei brucei) (UniProt O15648); test: qHTS Validation Assay to Find Inhibitors of T. brucei phosphofructokinase (AID 485368)
Sequence of ATP-dependent 6-phosphofructokinase (Trypanosoma brucei brucei) (O15648 whole entry, looked up): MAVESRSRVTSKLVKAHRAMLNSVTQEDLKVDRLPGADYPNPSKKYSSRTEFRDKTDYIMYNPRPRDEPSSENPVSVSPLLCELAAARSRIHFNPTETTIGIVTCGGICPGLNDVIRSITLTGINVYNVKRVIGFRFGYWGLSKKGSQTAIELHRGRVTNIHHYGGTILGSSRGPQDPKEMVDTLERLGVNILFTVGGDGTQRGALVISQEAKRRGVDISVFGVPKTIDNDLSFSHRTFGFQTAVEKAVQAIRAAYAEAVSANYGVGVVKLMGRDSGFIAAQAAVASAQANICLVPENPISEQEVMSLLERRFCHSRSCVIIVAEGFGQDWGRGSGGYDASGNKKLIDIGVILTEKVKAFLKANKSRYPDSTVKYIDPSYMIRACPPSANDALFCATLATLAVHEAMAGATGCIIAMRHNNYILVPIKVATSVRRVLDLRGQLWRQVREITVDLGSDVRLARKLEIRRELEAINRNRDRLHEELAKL
Summary of the method: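 Steps: substrate mix (0.5 mM F6P, 0.1 mM ATP, MgCl2, TEA pH 8.0); compound; 1.25 nM T. brucei PFK; 45 min RT; ATP depletion 10 min; ADP-to-ATP detection 10 min; luminescence read; curve fitting and classification.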

[15] = Quantitative high throughput screen for delayed death inhibitors of the malarial parasite plastid, 96 hour incubation (AID 488745); also: series mostly up to about 29 µM; nearly all actives have a fitted effect of over 70% in size
Summary of the method: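 Luciferase-expressing P. falciparum in erythrocytes (2% hematocrit, 0.1% parasitemia) incubated with compound for 96 h at 37 C, 5% CO2, in RPMI 1640 with 0.5% Albumax. Growth inhibition read as decreased luminescence.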

[16] = Quantitative high throughput screen for delayed death inhibitors of the malarial parasite plastid, 48 hour incubation (AID 488752); also: nearly all actives have a fitted effect of over 65% in size; also: potency is read from the fitted curve at half-maximal effect
Summary of the method: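 Erythrocytes infected with firefly luciferase-expressing P. falciparum (2% hematocrit, 0.1% parasitemia) cultured with compound for 48 h at 37 C, 5% CO2, in RPMI 1640/0.5% Albumax. Growth inhibition read as loss of luminescence.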

[17] = qHTS for differential inhibitors of proliferation of Plasmodium falciparum line W2 (AID 1883); conditions: Potency: Plasmodium falciparum W2 proliferation inhibition;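 also: potency is read from the fitted curve at half-maximal effect; parasites grown with compound for 72 h before lysis and staining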
[18] = biological target: ATP-dependent DNA helicase Q1 (Homo sapiens) (UniProt P46063); test: qHTS Validation Assay for Inhibitors of RecQ-Like Dna Helicase 1 (RECQ1) (AID 2353)
Summary of the method: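 50 nM RECQ1T1 preincubated 15 min with compound in Tris pH 8.0 buffer with MgCl2, DTT, Tween-20 and 2.5 ug/ml poly(dI-dC); started with 200 nM TAMRA/BHQ-2 forked duplex and 2 mM ATP. Unwinding read as fluorescence (525/598 nm), two reads 2 h apart.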

[19] = biological target: RecQ-like DNA helicase BLM (Homo sapiens) (UniProt P54132); test: qHTS Validation Assay for Inhibitors of Bloom's syndrome helicase (BLM) (AID 2364)
Sequence of RecQ-like DNA helicase BLM (Homo sapiens) (P54132 whole entry, looked up): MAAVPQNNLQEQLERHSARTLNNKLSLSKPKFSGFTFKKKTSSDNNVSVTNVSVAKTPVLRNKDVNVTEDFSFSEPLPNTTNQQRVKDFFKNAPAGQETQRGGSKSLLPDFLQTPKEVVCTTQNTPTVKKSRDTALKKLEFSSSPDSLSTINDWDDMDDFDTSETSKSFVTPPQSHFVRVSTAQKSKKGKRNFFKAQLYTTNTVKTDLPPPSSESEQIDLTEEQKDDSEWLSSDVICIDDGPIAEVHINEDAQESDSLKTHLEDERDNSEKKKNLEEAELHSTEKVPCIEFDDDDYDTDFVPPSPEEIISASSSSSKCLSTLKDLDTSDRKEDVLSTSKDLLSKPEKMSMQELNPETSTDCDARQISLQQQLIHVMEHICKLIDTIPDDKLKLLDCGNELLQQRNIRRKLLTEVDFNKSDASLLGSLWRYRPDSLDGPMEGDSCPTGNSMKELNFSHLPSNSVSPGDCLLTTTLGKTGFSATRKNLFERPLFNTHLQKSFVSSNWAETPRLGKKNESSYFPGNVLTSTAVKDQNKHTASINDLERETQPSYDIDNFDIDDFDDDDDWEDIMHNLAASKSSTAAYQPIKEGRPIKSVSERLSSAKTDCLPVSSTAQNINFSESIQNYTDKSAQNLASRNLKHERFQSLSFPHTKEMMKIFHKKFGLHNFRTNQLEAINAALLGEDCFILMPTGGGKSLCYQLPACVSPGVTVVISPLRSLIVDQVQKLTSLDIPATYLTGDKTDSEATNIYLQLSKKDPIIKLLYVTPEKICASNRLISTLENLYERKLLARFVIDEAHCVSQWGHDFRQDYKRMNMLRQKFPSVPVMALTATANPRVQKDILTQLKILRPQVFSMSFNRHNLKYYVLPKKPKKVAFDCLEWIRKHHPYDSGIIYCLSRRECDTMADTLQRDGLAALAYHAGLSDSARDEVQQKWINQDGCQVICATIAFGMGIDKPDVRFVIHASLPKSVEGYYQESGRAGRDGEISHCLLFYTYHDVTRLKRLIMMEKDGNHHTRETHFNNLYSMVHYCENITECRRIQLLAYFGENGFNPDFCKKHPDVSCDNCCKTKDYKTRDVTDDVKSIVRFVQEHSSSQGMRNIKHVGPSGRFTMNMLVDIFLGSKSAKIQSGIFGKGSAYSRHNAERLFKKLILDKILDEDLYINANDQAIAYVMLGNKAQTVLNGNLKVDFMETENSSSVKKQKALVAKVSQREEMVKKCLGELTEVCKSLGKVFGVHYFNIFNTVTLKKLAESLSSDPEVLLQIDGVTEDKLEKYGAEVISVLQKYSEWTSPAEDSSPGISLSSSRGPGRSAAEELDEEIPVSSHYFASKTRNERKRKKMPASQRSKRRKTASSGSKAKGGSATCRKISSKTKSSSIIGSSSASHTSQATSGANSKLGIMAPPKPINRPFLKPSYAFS
Summary of the method: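 Forked 20-bp duplex substrate (200 nM, TAMRA/BHQ-2) plus 2 mM ATP added after 15 min compound preincubation with 50 nM enzyme, pH 8.0, poly(dI-dC) 2.5 ug/ml. Strand separation followed by fluorescence (525/598 nm) over 2 h, normalized to enzyme-free and DMSO controls.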

[20] = qHTS Assay for Identification of Small Molecule Inducers of Hypoxia Response (AID 2120; active = well fitted curve in the direction sought with a large enough effect in the signal ratio, with a control signal flat, not every such curve was filed as active; the % refers to the signal ratio)
Summary of the method: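 HRE-bla ME-180 cells in Opti-MEM with 0.5% dialyzed FBS, pre-plated 4-5 h, then compound titration for 17 h at 37 degrees Celsius. CCF4 loaded 2.5 h at room temperature; 460/530 nm ratio gave %Activity and AC50 for induction.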

| Compound | Potency [1] | Potency [2] | outcome [3] | outcome [4] | Potency [5] | Potency [6] | Potency [7] | outcome [8] | outcome [9] | outcome [10] | outcome [11] | outcome [12] | outcome [13] | Potency [14] | Potency [15] | Potency [16] | Potency [17] | Potency [18] | outcome [19] | outcome [20] |
| --- | --- | --- | --- | --- | --- | --- | --- | --- | --- | --- | --- | --- | --- | --- | --- | --- | --- | --- | --- | --- |
| CC(C)(C)c1onc(OCP(=O)(O)O)c1CC(N)C(=O)O (stereo unspecified) | inactive | inactive | inactive | inactive | inactive | inactive | inactive | inactive | inactive | inactive | inactive | inactive | inactive | inactive | inactive | inactive |  |  |  |  |
| CC(C(O)c1ccc(O)cc1)N1CCC(Cc2ccccc2)CC1 (stereo unspecified) | 10 µM (active) | 5.01 µM (active) |  | inactive | inactive | inactive |  |  | inactive | inactive | inactive |  | inactive | inactive |  | 4.65 µM (active) | 2.82 µM (active) | inactive | inactive |  |
| CC1=C(CC(=O)O)c2cc(F)ccc2/C1=C\c1ccc(S(C)=O)cc1 (stereo unspecified) | inactive | inactive |  |  | inactive | inactive | inactive | inactive | inactive | inactive | inactive | inactive | inactive |  | inactive | inactive |  |  |  |  |
| CCN(CC)CCOC(=O)C1(C2CCCCC2)CCCCC1 | 5.01 µM (active) | 12.6 µM (active) |  | inactive | inactive | inactive | inactive | inactive | inactive | inactive | inactive | inactive | inactive | inactive | inactive | inactive | 5.62 µM (active) |  | inactive |  |
| CC(C)(C(=O)O)c1ccc(C(O)CCCN2CCC(C(O)(c3ccccc3)c3ccccc3)CC2)cc1 (stereo unspecified) | inactive | inactive | inactive |  | inactive | inactive | inactive | inactive | inactive | inactive | inactive | inactive | inactive |  | inactive | inactive |  |  |  |  |
| CN(C)CCCN1c2ccccc2Sc2ccc(Cl)cc21 | 12.6 µM (active) | 8.91 µM (active) |  | inactive | inactive | inactive |  |  | inactive | inactive | inactive |  | inactive | inactive |  |  | 3.55 µM (active) |  | inactive |  |
| N=c1c[n+](N2CCOCC2)[n-]o1 | inactive | inactive | inactive | inactive | inactive | inactive | inactive | inactive | inactive | inactive | inactive | inactive | inactive | inactive | inactive | inactive |  |  | inactive |  |
| CC1=C(/C=C/C(C)=C/C=C/C(C)=C/C(=O)O)C(C)(C)CCC1 |  |  |  |  | inactive | inactive | inactive |  | inactive | inactive | inactive |  | inactive |  |  |  | 14.1 µM (active) |  |  |  |
| CC12CCC(CC1)C(C)(C)O2 |  |  |  |  |  |  |  |  |  |  |  |  |  |  |  |  |  |  |  | inactive |
| Cc1cc(CC(=O)O)n(C)c1C(=O)c1ccc(Cl)cc1 |  |  |  |  |  |  |  |  |  |  |  |  |  |  |  |  |  |  |  | inactive |
| CCN(CC)C(C)CN1c2ccccc2Sc2ccccc21 (stereo unspecified) |  |  |  |  | inactive | inactive | inactive |  | inactive | inactive | inactive | inactive | inactive |  |  |  |  |  |  |  |
| CN(C)CCCN1c2ccccc2CCc2ccccc21 |  |  |  | inactive | inactive | inactive |  | inactive |  | inactive | inactive | inactive | inactive |  | inactive |  |  |  | inactive |  |
| Nc1ncnc2c1ncn2[C@@H]1O[C@H](CO)[C@@H](O)[C@H]1O |  |  |  |  | inactive | inactive | inactive |  | inactive | inactive | inactive |  | inactive | inactive |  |  |  |  |  |  |
| CNC(=O)Oc1ccc2c(c1)[C@]1(C)CCN(C)[C@@H]1N2C |  |  |  | inactive | inactive | inactive | inactive | inactive | inactive | inactive | inactive | inactive | inactive |  | inactive | inactive |  |  |  |  |
| CNCCCC1c2ccccc2C=Cc2ccccc21 |  | 11.2 µM (active) |  | inactive | inactive | inactive | inactive | inactive | inactive | inactive | inactive | inactive | inactive |  | inactive | 14.7 µM (active) | 4.47 µM (active) |  | inactive |  |
